# Experimental data taken from the supplement of paper PMC4962491.
# ± gives the standard deviation of the averaged measurements.
# Test system: FaDu
# Assay: mitochondrial oxygen consumption rate normalised to cell number, Z score vs plate DMSO wells; higher = higher oxygen consumption (negative = OCR reduction)
# Conditions: treatment time 24 h, assay medium: 5 mM glucose, 5 mM pyruvate, 4 mM glutamine
# Protocol: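 Secondary screen: FaDu cells were incubated 24 h with the top 130 primary hits at 0.08, 0.4, 2 or 10 uM. Mitochondrial-specific OCR (basal minus antimycin A) was measured on a Seahorse XF96 in medium with 5 mM glucose, 5 mM pyruvate and 4 mM glutamine and normalised to Hoechst cell number. OCR score = (OCR - mean of plate DMSO wells) / SD of plate DMSO wells. Three repeats.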
# 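Also: compound exposure in DMEM (4 mM L-glutamine, 5 mM glucose), antimycin A injected at 2 µM after the basal reading and its residual OCR subtracted from basal.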
SMILES,mitochondrial oxygen consumption rate normalised (0.08 µM),mitochondrial oxygen consumption rate normalised (0.4 µM),mitochondrial oxygen consumption rate normalised (2 µM),mitochondrial oxygen consumption rate normalised (10 µM)
CC(=O)O[C@H]1C[C@H](O[C@H]2[C@@H](O)C[C@H](O[C@H]3[C@@H](O)C[C@H](O[C@H]4CC[C@@]5(C)[C@H](CC[C@@H]6[C@@H]5C[C@@H](O)[C@]5(C)[C@@H](C7=CC(=O)OC7)CC[C@]65O)C4)O[C@@H]3C)O[C@@H]2C)O[C@H](C)[C@H]1O[C@@H]1O[C@H](CO)[C@@H](O)[C@H](O)[C@H]1O,-0.88 ± 0.81,-3.22 ± 1.3,,
CC[C@H]1CN2CCc3cc(OC)c(OC)cc3[C@@H]2C[C@@H]1C[C@H]1NCCc2cc(OC)c(OC)cc21,-2.43 ± 0.17,-3.08 ± 0.73,-9.68 ± 0.42,-11.8 ± 0.41
CC(C)[N+](C)(CCC(C(N)=O)(c1ccccc1)c1ccccc1)C(C)C,-0.746 ± 1.7,0.934 ± 0.43,0.355 ± 1.3,-0.361 ± 2
COc1ccc(Cc2nccc3cc(OC)c(OC)cc23)cc1OC,0.452 ± 1,1.06 ± 1.4,0.739 ± 0.59,-0.208 ± 3.2
C=C1C[C@@H]2[C@H](CC[C@]3(C)C(=O)CC[C@@H]23)[C@@]2(C)C=CC(=O)C=C12,-0.364 ± 0.53,1.24 ± 0.73,-0.149 ± 1,0.548 ± 0.94
S=C=NCc1ccccc1,0.549 ± 1.3,1.06 ± 1.3,0.157 ± 2.2,
CCN1C[C@]2(COC)[C@H](O)C[C@H](OC)[C@@]34[C@@H]5C[C@@]6(O)[C@H](OC(=O)c7ccccc7)[C@@H]5[C@@](OC(C)=O)([C@@H]([C@H](OC)[C@H]23)[C@@H]14)[C@@H](O)[C@@H]6OC,-1.27 ± 0.64,0.916 ± 0.68,-0.205 ± 0.67,-1.19 ± 2.6
CC(=O)Oc1ccc(Cl)c2cccnc12,1.68 ± 0.74,1.4 ± 1.5,1.41 ± 0.58,-4.99 ± 1.8
O=c1[nH]c2ccccc2n1C1CCN(CCCC(c2ccc(F)cc2)c2ccc(F)cc2)CC1,0.0686 ± 1.5,0.719 ± 0.8,-0.247 ± 1,-2.41 ± 0.47
COc1cc([C@@H]2c3cc4c(cc3[C@H](O)[C@H]3COC(=O)[C@H]23)OCO4)cc(OC)c1OC,-0.539 ± 1.6,-0.043 ± 0.98,0.427 ± 0.56,-0.617 ± 1.2
CCCCCCCCCCCCCCCC[n+]1ccccc1,-1.4 ± 1.2,-7.98 ± 1.3,-12.98 ± 0.12,
